Test results from PubChem BioAssay AID686979 (National Center for Advancing Translational Sciences (NCATS), 2013).
Out of some 420,000 compounds screened, about 50,000 (12%) were called active. Where a call stands in place of a potency, no number is given. Roughly 26% stayed inconclusive and do not appear here. Calls come from the whole dose curve; as a rule, active = well fitted inhibition curve with a large enough effect; inconclusive = small, poorly fitted or top-dose-only effect; inactive = flat fitted curve, though single readings scatter. This excerpt belongs to a sample that is enriched for actives.
Potency is the fitted concentration of half-maximal effect.

Test: qHTS for Inhibitors of human tyrosyl-DNA phosphodiesterase 1 (TDP1): qHTS in cells in presence of CPT; note: nearly all actives have a fitted effect of over 55% in size
Details: chicken DT40 Tdp1-/-;hTDP1 cells + 20 nM CPT, ATP luminescence, 48 h; series mostly up to 46.2 µM
Method in brief: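 Chicken DT40 Tdp1-/- cells stably complemented with human TDP1 were seeded at 400 cells/well in medium containing 20 nM camptothecin, exposed to pin-transferred compounds, and grown at 37 °C for at least 48 hr. Viability was read as ATP luminescence.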
In the case of COc1cc(OC)cc(-c2nc3ccccc3c(=O)n2NC(=O)c2cccnc2Cl)c1, the Potency was “inactive”.
For O=C(NCCCn1ccnc1)c1cc2c(s1)CCCC2, the Potency was “inactive”.
For Cc1ccc(S(=O)(=O)CCC(=O)OCC(=O)N(C)C2CCS(=O)(=O)C2)cc1 (centres undefined), the Potency was “inactive”.
With CCOC(=O)C1=C(c2ccccc2)NC(=O)NC1c1cc(OC)c(OC)cc1OC (centres undefined) the Potency was “inactive”.
In the case of COc1ccc(-c2nn3c(-c4ccc(OC)cc4)nnc3c3ccccc23)cc1, the Potency was “inactive”.
With CC1(C(=O)NS(=O)(=O)c2ccccc2)CCN1C(=O)C1CCCCC1 (centres undefined) the Potency was “inactive”.
For C[C@H](CO)N1C[C@H](C)[C@H](CN(C)C(=O)Nc2ccc3c(c2)OCO3)Oc2ncc(Br)cc2C1=O, the Potency was “inactive”.
For Cc1c(C)n(Cc2ccc(Cl)cc2)c2ccc(C(=O)N3CCN(c4ccccc4F)CC3)cc12, the Potency was 18.4 µM (active).
For COc1ccc(Nc2ncc(F)c(N3CCOCC3)n2)cc1, the Potency was 20.6 µM (active).
For COC(=O)c1ccc(CSc2nc3cc(Cl)ccc3o2)cc1, the Potency was “inactive”.
With COc1cc(NC(=O)c2cc(-c3ccc(F)cc3OC(C)C)n[nH]2)cc(OC)c1OC the Potency was 14.6 µM (active).
In the case of CCn1nnnc1SCC(=O)Nc1ccc(N(C)C)cc1, the Potency was “inactive”.
In the case of CC(C)(C)N1C(=O)c2c(C(=O)OCc3ccccc3)[nH]c(-c3ccccc3)c2C1=O, the Potency was “inactive”.
With COc1ccc(OC)c(/C=C/C(=O)OCC(=O)Nc2ccc3c(c2)OCCO3)c1 the Potency was 20.6 µM (active).
For Cc1noc(C)c1-c1nc(Nc2ccccc2)c2ccccc2n1, the Potency was “inactive”.
In the case of CC(=O)N/C(=C/c1ccc(Cl)cc1)C(=O)NCCc1c[nH]c2ccccc12, the Potency was “inactive”.
With Cc1cc(C(=O)NNC(=O)CCC2CCCCC2)c(C)o1 the Potency was “inactive”.
For O=C(Nc1ccc(S(=O)(=O)Nc2nccs2)cc1)c1cccc(S(=O)(=O)N2CCOCC2)c1, the Potency was “inactive”.
For O=C(O)CSCc1ccc(C(=O)O)o1, the Potency was “inactive”.
With COC(=O)c1cc(CNC(=O)CC(C)c2ccccc2)ccc1OC (centres undefined) the Potency was “inactive”.
For O=C(NCCc1ccccc1)c1c[nH]c2ccc(F)cc2c1=O, the Potency was “inactive”.
With CCCOCC(O)CC(CC)C(=O)NNC(=S)Nc1ccccc1 (centres undefined) the Potency was “inactive”.
For O=C(/C=C/c1ccccc1[N+](=O)[O-])NCC1CCCO1 (centres undefined), the Potency was “inactive”.
With Cc1ccc2[nH]c(C(=O)O)c(NC(=O)c3ccccc3[N+](=O)[O-])c2c1 the Potency was “inactive”.
For CCOC(=O)c1ccc(NC(=O)Cn2nnc(-c3ccc(C)cc3)n2)cc1, the Potency was “inactive”.
For Cc1cccc(NC(=O)CSc2nc3c(c(=O)[nH]2)CCCC3)c1C, the Potency was “inactive”.
In the case of CN1CCc2c(sc3c2c(NCc2ccco2)nc2nnnn23)C1, the Potency was 29.1 µM (active).
With Cc1ccccc1NC(=O)Cn1cc(C(=O)C2CC2)c2ccccc21 the Potency was “inactive”.
In the case of CCOC(=O)C1=C(O)/C(=C/c2ccc(OCC(=O)Nc3ccc(C)cc3)cc2)N=C1C, the Potency was “inactive”.
